Each structure is given as a SMILES string. This is part of a sample that, as a whole, favours compounds with a hit. Of some 79,000 tested, about 15% had one in any assay. Unmarked numbers belong to inactive results. The source made the active and inactive calls. Cut-off read from the data, not from the text of the source: active = growth inhibition above about 70%; inactive = the rest.

Assay [1] in a line: NCI Yeast Anticancer Drug Screen. Data for the rad50 strain (AID 155).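 Note: 0% = growth of vehicle-only cultures of the same strain.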 As to conditions: S. cerevisiae rad50 strain growth inhibition, hits give high values. An outline of the steps:
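Compounds were tested on a yeast strain with an engineered DNA damage repair alteration; the reported value is growth inhibition normalised to vehicle treatment.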

Assay [2] can be described thus: NCI Yeast Anticancer Drug Screen. Data for the mec2-1 strain (AID 157). Conditions: S. cerevisiae mec2-1 strain, hits give high values. A digest of the protocol: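 Strain: mec2-1 (DNA repair/cell cycle alteration). Compound exposure, then growth measured; inhibition expressed relative to vehicle.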
Assay [3] is described as follows: NCI Yeast Anticancer Drug Screen. Data for the sgs1 mgt1 strain (AID 161).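 Note: 0% = growth of cultures given vehicle only.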 Conditions: S. cerevisiae sgs1 mgt1 strain, hits give high values. An outline of the steps:
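Genetically altered yeast, compound exposure, growth inhibition relative to vehicle.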

Assay [4] can be described thus: NCI Yeast Anticancer Drug Screen. Data for the cln2 rad14 strain (AID 165).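 Note: 0% = growth equal to vehicle treated cultures.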 As to conditions: S. cerevisiae cln2 rad14 strain, hits give high values. An outline of the steps: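 Compounds are applied to the cln2 rad14 yeast strain, and growth is then compared with that of vehicle-treated cultures to give inhibition.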
Assay [5] is described as follows: NCI Yeast Anticancer Drug Screen. Data for the bub3 strain (AID 167). Conditions: S. cerevisiae bub3 mutant strain, hits give high values. An outline of the steps: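 Growth of a checkpoint-deficient yeast mutant is measured after compound exposure. Values represent inhibition relative to vehicle.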
Assay [6] in a line: NCI Yeast Anticancer Drug Screen. Data for the mlh1 rad18 strain (AID 175). Conditions: S. cerevisiae mlh1 rad18 strain growth inhibition, hits give high values. A digest of the protocol:
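Read-out is yeast growth inhibition, calculated against vehicle-only controls. The compound was applied to a strain engineered with DNA damage repair alterations.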

Setting [7] is: at 5.0 µM (retest, dose inferred, filed as 0.5).
Where [8] appears, read: at 50.0 µM (retest, dose inferred, filed as 5.0).

For `O=C1C(Cl)=C(c2ccccc2)C1Cl` (stereo not given), the growth inhibition is 97% (active) in assay [1] (setting [7]); 100% (active) in assay [1] (setting [8]); 99.2% (active) in assay [1] (at 50.0 µM); 98% (active) in assay [2] (setting [7]); 99% (active) in assay [2] (setting [8]); 99.5% (active) in assay [2] (at 50.0 µM). Further, the growth inhibition in assay [3] (setting [7]) is 99% (active); in assay [3] (setting [8]), 100% (active); in assay [3] (at 50.0 µM), 99.7% (active); in assay [4] (setting [7]), 98% (active); in assay [4] (setting [8]) it was 99% (active); in assay [4] (at 50.0 µM), 99.5% (active). For the same compound, the growth inhibition is 96% (active) in assay [5] (setting [7]); 99% (active) in assay [5] (setting [8]); 99.5% (active) in assay [5] (at 50.0 µM); 99% (active) in assay [6] (setting [7]); 99% (active) in assay [6] (setting [8]); 99.2% (active) in assay [6] (at 50.0 µM).
For the compound `CCN(CC)CCCCCCNc1cc(Cl)cc2cccnc12`, the growth inhibition was 18% in assay [1] (setting [7]); 71% (active) in assay [1] (setting [8]); 91.6% (active) in assay [1] (at 50.0 µM); 14% in assay [2] (setting [7]); 64% in assay [2] (setting [8]); 89.9% (active) in assay [2] (at 50.0 µM). The growth inhibition in assay [3] (setting [7]) was 28%; in assay [3] (setting [8]), 94% (active); in assay [3] (at 50.0 µM), 97.5% (active); in assay [4] (setting [7]) it was 26%; in assay [4] (setting [8]), 68%; in assay [4] (at 50.0 µM), 97% (active). For the same compound, the growth inhibition is 42% in assay [5] (setting [7]); 79% (active) in assay [5] (setting [8]); 85.4% (active) in assay [5] (at 50.0 µM); 27% in assay [6] (setting [7]); 84% (active) in assay [6] (setting [8]); 97.5% (active) in assay [6] (at 50.0 µM).
Take `Cc1ccc2c(c1)C(O)(c1ccccc1)CCS2` (stereo not given): the growth inhibition in assay [1] (setting [7]) is 87% (active); in assay [1] (setting [8]), 95% (active); in assay [1] (at 50.0 µM) it was 90.2% (active); in assay [2] (setting [7]), 58%; in assay [2] (setting [8]) it was 97% (active); in assay [2] (at 50.0 µM), 77.2% (active). Also, the growth inhibition in assay [3] (setting [7]) is 86% (active); in assay [3] (setting [8]), 97% (active); in assay [3] (at 50.0 µM) it was 91.8% (active); in assay [4] (setting [7]) it was 16%; in assay [4] (setting [8]), 96% (active); in assay [4] (at 50.0 µM) it was 71.2% (active). For the same compound, the growth inhibition in assay [5] (setting [7]) is 46%; in assay [5] (setting [8]), 96% (active); in assay [5] (at 50.0 µM), 86.8% (active); in assay [6] (setting [7]) it was 66%; in assay [6] (setting [8]) it was 94% (active); in assay [6] (at 50.0 µM), 94.3% (active).
For the compound `CCC(CC)N(CCNc1cc(OC)cc2cccnc12)CC(C)C`, the growth inhibition in assay [1] (setting [7]) is 7%; in assay [1] (setting [8]), 7%; in assay [1] (at 50.0 µM), 60.8%; in assay [2] (setting [7]), 1%; in assay [2] (setting [8]), 0%; in assay [2] (at 50.0 µM), 26%. In addition, the growth inhibition in assay [3] (setting [7]) is 4%; in assay [3] (setting [8]), 12%; in assay [3] (at 50.0 µM) it was 53.6%; in assay [4] (setting [7]) it was 9%; in assay [4] (setting [8]), -6%; in assay [4] (at 50.0 µM) it was 49.5%. Moreover, the growth inhibition in assay [5] (setting [7]) is 4%; in assay [5] (setting [8]) it was 11%; in assay [5] (at 50.0 µM), 57%; in assay [6] (setting [7]), 4%; in assay [6] (setting [8]) it was 10%; in assay [6] (at 50.0 µM), 67.8%.
In the case of `CC(/C=N/NS(=O)(=O)c1ccc(C)cc1)=C(c1ccccc1)c1ccccc1`, the growth inhibition in assay [1] (setting [7]) was 18%; in assay [1] (setting [8]) it was 87% (active); in assay [1] (at 50.0 µM), 81.2% (active); in assay [2] (setting [7]) it was 35%; in assay [2] (setting [8]) it was 96% (active); in assay [2] (at 50.0 µM), 55.5%. In addition, the growth inhibition in assay [3] (setting [7]) was -79%; in assay [3] (setting [8]), 96% (active); in assay [3] (at 50.0 µM) it was 82.5% (active); in assay [4] (setting [7]), -10%; in assay [4] (setting [8]), 89% (active); in assay [4] (at 50.0 µM) it was 72.8% (active). In addition, the growth inhibition in assay [5] (setting [7]) was 43%; in assay [5] (setting [8]), 93% (active); in assay [5] (at 50.0 µM) it was 70.4% (active); in assay [6] (setting [7]) it was 62%; in assay [6] (setting [8]), 94% (active); in assay [6] (at 50.0 µM) it was 85% (active).
`COC(=O)c1c(C)cccc1C(=O)c1c(C)cc(C)cc1C`: the growth inhibition was -6% in assay [1] (setting [7]); 63% in assay [1] (setting [8]); 73.1% (active) in assay [1] (at 50.0 µM); 21% in assay [2] (setting [7]); 68% in assay [2] (setting [8]); 82.2% (active) in assay [2] (at 50.0 µM). Further, the growth inhibition in assay [3] (setting [7]) was -1%; in assay [3] (setting [8]), 82% (active); in assay [3] (at 50.0 µM), 91.8% (active); in assay [4] (setting [7]), -26%; in assay [4] (setting [8]), 45%; in assay [4] (at 50.0 µM), 15.2%. The growth inhibition in assay [5] (setting [7]) was 2%; in assay [5] (setting [8]), 56%; in assay [5] (at 50.0 µM) it was 88.2% (active); in assay [6] (setting [7]), 4%; in assay [6] (setting [8]) it was 85% (active); in assay [6] (at 50.0 µM), 91.8% (active).
On to `C[C@]12CC[C@H]3[C@@H](CCC4=CC(=O)CC[C@@]43C)[C@@H]1CC[C@@H]2C(=O)C=O`, for which the growth inhibition in assay [1] (setting [7]) is 19%; in assay [1] (setting [8]), 42%; in assay [1] (at 50.0 µM), 67.2%; in assay [2] (setting [7]) it was 6%; in assay [2] (setting [8]), 36%; in assay [2] (at 50.0 µM), 52.6%. The growth inhibition in assay [3] (setting [7]) is 16%; in assay [3] (setting [8]) it was 61%; in assay [3] (at 50.0 µM), 71% (active); in assay [4] (setting [7]), 5%; in assay [4] (setting [8]), 21%; in assay [4] (at 50.0 µM), 39%. Besides, the growth inhibition in assay [5] (setting [7]) is 1%; in assay [5] (setting [8]) it was 17%; in assay [5] (at 50.0 µM), 41.2%; in assay [6] (setting [7]), 27%; in assay [6] (setting [8]), 74% (active); in assay [6] (at 50.0 µM) it was 56.2%.
Regarding `Cc1cccc(Cc2cccc(Cl)c2)c1O`, the growth inhibition was -1% in assay [1] (setting [7]); 95% (active) in assay [1] (setting [8]); 99.3% (active) in assay [1] (at 50.0 µM); -1% in assay [2] (setting [7]); 98% (active) in assay [2] (setting [8]); 99.8% (active) in assay [2] (at 50.0 µM). The growth inhibition is 3% in assay [3] (setting [7]); 89% (active) in assay [3] (setting [8]); 99.6% (active) in assay [3] (at 50.0 µM); -4% in assay [4] (setting [7]); 90% (active) in assay [4] (setting [8]); 99% (active) in assay [4] (at 50.0 µM). The growth inhibition in assay [5] (setting [7]) was -9%; in assay [5] (setting [8]), 94% (active); in assay [5] (at 50.0 µM) it was 99.1% (active); in assay [6] (setting [7]), 8%; in assay [6] (setting [8]), 96% (active); in assay [6] (at 50.0 µM), 98.9% (active).
`Cc1cccc(Cc2ccc(Cl)cc2)c1O`: the growth inhibition in assay [1] (setting [7]) is 4%; in assay [1] (setting [8]) it was 99% (active); in assay [1] (at 50.0 µM) it was 99.3% (active); in assay [2] (setting [7]), -1%; in assay [2] (setting [8]) it was 100% (active); in assay [2] (at 50.0 µM) it was 99.5% (active). Moreover, the growth inhibition is 5% in assay [3] (setting [7]); 99% (active) in assay [3] (setting [8]); 99.5% (active) in assay [3] (at 50.0 µM); -10% in assay [4] (setting [7]); 99% (active) in assay [4] (setting [8]); 99.3% (active) in assay [4] (at 50.0 µM). In addition, the growth inhibition in assay [5] (setting [7]) is -6%; in assay [5] (setting [8]), 99% (active); in assay [5] (at 50.0 µM) it was 99.2% (active); in assay [6] (setting [7]), -2%; in assay [6] (setting [8]), 99% (active); in assay [6] (at 50.0 µM) it was 99% (active).
As to `Cc1c(-c2ccccc2)ccnc1/C=N/NC(=S)NCCc1ccccc1`, the growth inhibition in assay [1] (setting [7]) was 49%; in assay [1] (setting [8]) it was 77% (active); in assay [1] (at 50.0 µM), 76.3% (active); in assay [2] (setting [7]), 52%; in assay [2] (setting [8]) it was 85% (active); in assay [2] (at 50.0 µM), 76.3% (active). The growth inhibition in assay [3] (setting [7]) was 52%; in assay [3] (setting [8]), 83% (active); in assay [3] (at 50.0 µM) it was 75.5% (active); in assay [4] (setting [7]) it was 42%; in assay [4] (setting [8]), 80% (active); in assay [4] (at 50.0 µM), 70%. In addition, the growth inhibition in assay [5] (setting [7]) was 55%; in assay [5] (setting [8]), 84% (active); in assay [5] (at 50.0 µM) it was 77.7% (active); in assay [6] (setting [7]), 49%; in assay [6] (setting [8]), 80% (active); in assay [6] (at 50.0 µM), 74% (active).

The values above are taken from PubChem BioAssay (NCI).
